Measles CPE – compounds protecting cells from measles virus cytopathic effect, primary screen, measles RdRp inhibitor project, single point, MLSMR library, absorbance. protection (pct of control), % at 4 µM. AID 841, 2007. hit rate 1.5% among 140,000. Measles virus-infected cells, CPE protection; in the data active = protection mostly above about 24%, no sharp cut-off; inactive = mostly below about 26%
sEH inh – soluble epoxide hydrolase inhibitors, primary screen, biochemical, human sEH; hit rate 0.34% among 91,000; Bifunctional epoxide hydrolase 2 (Homo sapiens), P34913; recombinant human sEH enzymatic activity assay; inhibition, % at 2 µM; in the data active = inhibition above about 80%
Target sequence (P34913 whole entry, looked up): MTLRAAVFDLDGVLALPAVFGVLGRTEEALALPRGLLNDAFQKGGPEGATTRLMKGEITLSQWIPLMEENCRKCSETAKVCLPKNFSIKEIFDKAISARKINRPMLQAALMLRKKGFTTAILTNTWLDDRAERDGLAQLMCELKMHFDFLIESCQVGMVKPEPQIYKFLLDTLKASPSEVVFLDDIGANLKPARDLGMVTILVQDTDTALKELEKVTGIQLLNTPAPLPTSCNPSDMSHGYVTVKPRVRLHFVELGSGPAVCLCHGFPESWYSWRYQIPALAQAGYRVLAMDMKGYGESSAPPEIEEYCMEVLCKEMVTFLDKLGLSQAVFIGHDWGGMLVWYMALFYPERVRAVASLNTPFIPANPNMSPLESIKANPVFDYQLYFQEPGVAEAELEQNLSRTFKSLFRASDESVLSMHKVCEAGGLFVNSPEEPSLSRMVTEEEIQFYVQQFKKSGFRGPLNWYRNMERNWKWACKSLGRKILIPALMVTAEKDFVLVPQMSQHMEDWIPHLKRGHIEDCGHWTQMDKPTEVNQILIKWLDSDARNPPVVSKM
MRP reversal – reversal of MRP1-mediated doxorubicin resistance, primary screen, H69AR cells, doxorubicin co-treatment. H69AR cells + 2 uM doxorubicin, CellTiter-Glo, 72 h. hit rate 0.04% among 85,000. AID 602, 2007. differential viability (reversal), % at 10 µM;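 active = viability drop by adding the cancer drug above about 55%, with treated viability meeting a 40% cutoff, limit read from the data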;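 also: viability without doxorubicin minus viability with 2 µM doxorubicin for each compound; larger differential means the compound sensitizes cells more to doxorubicin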
sdo1 growth – growth rescue of sdo1-depleted yeast, primary screen, S. cerevisiae, bone marrow failure model; S. cerevisiae sdo1-depleted JHY4D growth rescue, OD600 30 h; active compounds read high; pdr5 snq2 efflux-pump mutant strain; z-score at 10 µM; hit rate 0.21% among 140,000;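 active = z-score above 3 at both the 24 hr and the 30 hr optical density reads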;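 also: z-score against mean and SD of all compound wells on the same plate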
MRP-1 activ – H69AR viability gain despite doxorubicin, primary screen, MRP-1 activator project, H69AR cells, CellTiter-Glo | viability rescue | viability increase, % at 10 µM | hit rate 0.61% among 140,000 | AID 799, 2007;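 active = viability gain under doxorubicin at or above a set limit, the compound median plus 3 SD, cut at about 4.7% in these data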;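 also: MRP-1 overexpressing cells given doxorubicin 25 µM after compound pretreatment; 18-22 h compound pretreatment then 72 h with doxorubicin before readout; 0% = doxorubicin-only wells and 100% = vehicle-treated cells without doxorubicin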
sEH activator – soluble epoxide hydrolase activators, primary screen, biochemical, human sEH | Bifunctional epoxide hydrolase 2 (Homo sapiens), P34913 | purified human sEH enzymatic activity, activator screen | activation, % at 2 µM | hit rate 0.04% among 91,000 | AID 717, 2007; in the data active = activation above about 37%
Numbers without * were called inactive; x = not tested or not shown. Hits are enriched below; roughly 2.5% of the tested compounds scored in any of these assays.

SMILES	Measles CPE	sEH inh	MRP reversal	sdo1 growth	MRP-1 activ	sEH activator
Cc1ccccc1C(=O)Nc1cc(S(=O)(=O)N2CCCCC2)ccc1N1CCN(C)CC1	33*	x	x	0.14	-2	x
COC(=O)C1=C(C)NC(C)=C(C(=O)OC)C1c1ccc(OC(=O)c2oc3ccccc3c2C)c(OC)c1	13	x	x	0.13	2	x
O=C(NCc1ccccc1)C(=O)NCC1OCCN1S(=O)(=O)c1cccs1 (stereo not given)	36*	x	x	0.11	0	x
O=C(Cc1cccs1)Nc1nc2ccccc2s1	25	-2	9	-1.5	-2	0
Cc1nc(NC(=O)CSc2nnc(Cn3nnc4ccccc43)n2C)sc1C	13	x	x	1.2	-2	x
CCOc1ccc(NC(=S)Nc2ccc(OCc3ccccc3)cc2)cc1	44*	x	x	0.85	-3	x
Clc1ccc(COn2nnc3ccccc32)c(Cl)c1	29	6	-6	-0.92	-1	-4
CCOC(=O)c1sc(NC(=O)c2ccc(Cl)s2)cc1C	6	91*	-3	-0.75	-1	-91
COc1cccc(N2C(=O)CC(N3CCN(C(=O)c4ccco4)CC3)C2=O)c1 (stereo not given)	74*	1	13	0.22	-2	1
CC(CCc1ccccc1)NC(=O)CSc1nnnn1C (stereo not given)	2	4	-3	-0.77	-2	-3
CC1CCN(C(=O)c2ccccc2NC(=O)c2cccc(S(=O)(=O)N3CCOCC3)c2)CC1	13	x	x	-0.76	0	x
COC(=O)c1ccccc1NC(=O)c1cccs1	18	2	56*	-0.1	-1	1
N#Cc1nc(COc2ccc(F)cc2)oc1N1CCCC1	18	-2	-2	-1.6	4.8*	3
O=C1C/C(=C/NCc2ccccc2)C(=O)N1	41*	-9	-14	0.56	0	10
CSc1nc(NCC(C)C)nc(N2CCOCC2)n1	36*	-21	20	0.08	-1	19
O=C(Nn1c(C2CCCCC2)nc2ccccc2c1=O)c1ccc([N+](=O)[O-])cc1	7	x	x	-0.17	-3	x
COc1ccc(CCNC(=O)C2CCN(S(C)(=O)=O)CC2)cc1OC	3	0	-2	0.64	-1	-2
C/C(=N/NC(=O)c1cccs1)c1ccc(NC(=O)COc2ccc(Cl)cc2Cl)cc1	2	8	x	-0.47	-3	-8
O=C(O)c1ccc2c(c1)C(=O)N(N1C(=O)c3ccccc3C1=O)C2=O	20	x	x	0.52	-1	x
Cc1ccc(-c2csc(NC(=O)CCCc3cccs3)n2)cc1	7	x	x	0.54	0	x
O=C(Nc1nc(-c2nc3ccccc3s2)cs1)c1ccco1	49*	x	-3	-0.55	-4	x
O=C(O)C1C2C=CC(C2)C1C(=O)NCCCN1CCOCC1 (stereo not given)	5	-20	32	-0.95	0	22
COc1cccc(OC)c1C(=O)N1CCN(Cc2ccc3c(c2)OCO3)CC1	8	5	-5	0.05	-1	-6
Cc1ccc(C(=O)N/N=C/c2ccc3c(c2)OCO3)o1	12	x	x	0.26	1	x
COc1ccc(NC(=O)c2cccc(S(=O)(=O)N(C)c3ccccc3)c2)cn1	8	x	x	-0.22	-2	x
SMILES	Measles CPE	sEH inh	MRP reversal	sdo1 growth	MRP-1 activ	sEH activator
Cc1ccc(OCCN2CCN(C(=O)CCC(=O)Nc3nnc(C)s3)CC2)cc1	32	3	8	1.8	7.8*	0
CCc1nnc(NC(=O)CSc2nc3cccnc3n2C2CCCCC2)s1	9	-12	23	-1.2	4.8*	13
CCc1ccc(S(=O)(=O)NCc2cn3ccccc3n2)s1	3	7	10	-0.05	-1	-3
Cc1ccc(C2OC34CCCCCC3C(C#N)(C(=N)O4)C2(C#N)C#N)cc1 (stereo not given)	52*	x	x	0.07	-1	x
Cc1ccc(CNCCC2=CCCCC2)cc1	15	19	x	0.34	-1	-19
Cc1cc(=O)oc2c1ccc1oc(/C(=N/O)c3ccccc3)c(C)c12	3	-5	-10	-0.41	10*	7
